# Test results: PubChem BioAssay AID1159580 (chemical genetic matrix, 2015)
# Screen size: about 5,500 compounds; about 2,000 (36%) were called active. Roughly 18% stayed inconclusive and do not appear here. The list shows a part of the results. Values without a mark were called inactive. No stated cut-off is given here; in the data, active means normalized growth mostly below about 0.91 (no sharp cut-off); inconclusive means no clear call, values can overlap the other calls; inactive means mostly above about 0.92.
# Experiment: chemical genetic growth profiling, strain panel (AID 1159580);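 further: tested at 20 µM; growth read once vehicle control cultures reached saturation at 30 °C; 1 = growth at the plate median or of vehicle wells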
# Settings: growth OD
structure (smiles),measurement,setting,value
O=c1c(O)c(-c2ccccc2)oc2cc(O)ccc12,normalized growth,"S. cerevisiae deletion strains, locus YKL009W, strain mrt4, stronger effect = lower value",0.932
same,normalized growth,"S. cerevisiae deletion strains, locus YKL068W, stronger effect = lower value",0.948
same,normalized growth,"S. cerevisiae deletion strains, locus YKL085W, strain MDH1 (second series), stronger effect = lower value",0.911 (active)
same,normalized growth,"S. cerevisiae deletion strains, locus YKL085W, strain MDH1, stronger effect = lower value",0.911 (active)
same,normalized growth,"S. cerevisiae deletion strains, locus YKL160W, strain elf1, stronger effect = lower value",0.772 (active)
same,normalized growth,"S. cerevisiae deletion strains, locus YKL190W, strain CNB1, stronger effect = lower value",0.4 (active)
same,normalized growth,"S. cerevisiae deletion strains, locus YKR001C, strain vps1, stronger effect = lower value",0.708 (active)
same,normalized growth,"S. cerevisiae deletion strains, locus YKR026C, strain gcn3, stronger effect = lower value",0.879 (active)
same,normalized growth,"S. cerevisiae deletion strains, locus YKR091W, strain srl3, stronger effect = lower value",0.834 (active)
same,normalized growth,"S. cerevisiae deletion strains, locus YLL001W, strain dnm1, stronger effect = lower value",0.827 (active)
same,normalized growth,"S. cerevisiae deletion strains, locus YLL026W, stronger effect = lower value",0.558 (active)
same,normalized growth,"S. cerevisiae deletion strains, locus YLL041C, strain sdh2, stronger effect = lower value",0.85 (active)
same,normalized growth,"S. cerevisiae deletion strains, locus YLR027C, strain aat2, stronger effect = lower value",0.701 (active)
same,normalized growth,"S. cerevisiae deletion strains, locus YLR039C, strain RIC1, stronger effect = lower value",0.236 (active)
same,normalized growth,"S. cerevisiae deletion strains, locus YLR058C, strain SHM2, stronger effect = lower value",0.514 (active)
same,normalized growth,"S. cerevisiae deletion strains, locus YLR102C, strain apc9, stronger effect = lower value",0.935
same,normalized growth,"S. cerevisiae deletion strains, locus YLR113W, strain HOG1, stronger effect = lower value",1
same,normalized growth,"S. cerevisiae deletion strains, locus YLR221C, strain rsa3, stronger effect = lower value",0.759 (active)
same,normalized growth,"S. cerevisiae deletion strains, locus YLR258W, strain gsy2, stronger effect = lower value",0.699 (active)
same,normalized growth,"S. cerevisiae deletion strains, locus YLR262C, strain YPT6 (second series), stronger effect = lower value",0.341 (active)
same,normalized growth,"S. cerevisiae deletion strains, locus YLR262C, strain YPT6, stronger effect = lower value",0.263 (active)
same,normalized growth,"S. cerevisiae deletion strains, locus YLR268W, strain sec22, stronger effect = lower value",0.62 (active)
same,normalized growth,"S. cerevisiae deletion strains, locus YLR320W, strain mms22, stronger effect = lower value",0.674 (active)
same,normalized growth,"S. cerevisiae deletion strains, locus YLR330W, strain CHS5, stronger effect = lower value",0.663 (active)
same,normalized growth,"S. cerevisiae deletion strains, locus YLR342W, strain FKS1 (second series), stronger effect = lower value",0.51 (active)
same,normalized growth,"S. cerevisiae deletion strains, locus YLR342W, strain FKS1, stronger effect = lower value",0.765 (active)
same,normalized growth,"S. cerevisiae deletion strains, locus YLR357W, strain rsc2, stronger effect = lower value",0.717 (active)
same,normalized growth,"S. cerevisiae deletion strains, locus YLR370C, strain arc18, stronger effect = lower value",0.738 (active)
same,normalized growth,"S. cerevisiae deletion strains, locus YLR371W, strain rom2, stronger effect = lower value",0.636 (active)
same,normalized growth,"S. cerevisiae deletion strains, locus YLR384C, strain iki3, stronger effect = lower value",0.906 (active)
same,normalized growth,"S. cerevisiae deletion strains, locus YLR418C, strain cdc73, stronger effect = lower value",0.357 (active)
same,normalized growth,"S. cerevisiae deletion strains, locus YML016C, strain PPZ1, stronger effect = lower value",0.455 (active)
same,normalized growth,"S. cerevisiae deletion strains, locus YML032C, strain rad52, stronger effect = lower value",0.872 (active)
same,normalized growth,"S. cerevisiae deletion strains, locus YML120C, strain ndi1, stronger effect = lower value",0.887 (active)
same,normalized growth,"S. cerevisiae deletion strains, locus YML124C, strain tub3, stronger effect = lower value",0.827 (active)
same,normalized growth,"S. cerevisiae deletion strains, locus YMR058W, strain fet3, stronger effect = lower value",0.104 (active)
same,normalized growth,"S. cerevisiae deletion strains, locus YMR078C, strain ctf18, stronger effect = lower value",0.909 (active)
same,normalized growth,"S. cerevisiae deletion strains, locus YMR125W, strain sto1, stronger effect = lower value",0.929
same,normalized growth,"S. cerevisiae deletion strains, locus YMR129W, stronger effect = lower value",0.838 (active)
same,normalized growth,"S. cerevisiae deletion strains, locus YMR205C, strain PFK2, stronger effect = lower value",0.639 (active)
same,normalized growth,"S. cerevisiae deletion strains, locus YMR223W, strain ubp8, stronger effect = lower value",0.685 (active)
same,normalized growth,"S. cerevisiae deletion strains, locus YMR231W, strain pep5, stronger effect = lower value",0.336 (active)
same,normalized growth,"S. cerevisiae deletion strains, locus YMR307W, strain GAS1, stronger effect = lower value",0.328 (active)
same,normalized growth,"S. cerevisiae deletion strains, locus YNL067W, strain RPL9B, stronger effect = lower value",0.496 (active)
same,normalized growth,"S. cerevisiae deletion strains, locus YNL071W, strain lat1, stronger effect = lower value",0.709 (active)
same,normalized growth,"S. cerevisiae deletion strains, locus YNL128W, strain TEP1, stronger effect = lower value",0.319 (active)
same,normalized growth,"S. cerevisiae deletion strains, locus YNL153C, strain GIM3, stronger effect = lower value",0.577 (active)
same,normalized growth,"S. cerevisiae deletion strains, locus YNL183C, strain NPR1, stronger effect = lower value",0.98
same,normalized growth,"S. cerevisiae deletion strains, locus YNL209W, strain ssb2, stronger effect = lower value",0.335 (active)
same,normalized growth,"S. cerevisiae deletion strains, locus YNL233W, strain BNI4, stronger effect = lower value",0.479 (active)
same,normalized growth,"S. cerevisiae deletion strains, locus YNL248C, strain rpa49, stronger effect = lower value",0.859 (active)
same,normalized growth,"S. cerevisiae deletion strains, locus YNL250W, strain rad50, stronger effect = lower value",0.927
same,normalized growth,"S. cerevisiae deletion strains, locus YNL271C, strain bni1, stronger effect = lower value",0.858 (active)
same,normalized growth,"S. cerevisiae deletion strains, locus YNL298W, strain CLA4, stronger effect = lower value",0.914
same,normalized growth,"S. cerevisiae deletion strains, locus YNL307C, strain MCK1, stronger effect = lower value",0.745 (active)
same,normalized growth,"S. cerevisiae deletion strains, locus YNL322C, strain KRE1 (second series), stronger effect = lower value",0.971
same,normalized growth,"S. cerevisiae deletion strains, locus YNL322C, strain KRE1, stronger effect = lower value",0.415 (active)
same,normalized growth,"S. cerevisiae deletion strains, locus YNR049C, strain mso1, stronger effect = lower value",0.895 (active)
same,normalized growth,"S. cerevisiae deletion strains, locus YNR052C, strain pop2, stronger effect = lower value",0.713 (active)
same,normalized growth,"S. cerevisiae deletion strains, locus YOL006C, strain TOP1, stronger effect = lower value",0.167 (active)
same,normalized growth,"S. cerevisiae deletion strains, locus YOL012C, strain htz1",0.446
same,normalized growth,"S. cerevisiae deletion strains, locus YOL147C, strain pex11, stronger effect = lower value",0.914 (active)
same,normalized growth,"S. cerevisiae deletion strains, locus YOR001W, strain rrp6, stronger effect = lower value",0.873 (active)
same,normalized growth,"S. cerevisiae deletion strains, locus YOR061W, strain CKA2, stronger effect = lower value",0.682 (active)
same,normalized growth,"S. cerevisiae deletion strains, locus YOR069W, strain VPS5, stronger effect = lower value",0.614 (active)
same,normalized growth,"S. cerevisiae deletion strains, locus YOR070C, strain gyp1, stronger effect = lower value",0.739 (active)
same,normalized growth,"S. cerevisiae deletion strains, locus YOR080W, strain dia2, stronger effect = lower value",0.777 (active)
same,normalized growth,"S. cerevisiae deletion strains, locus YOR083W, strain WHI5, stronger effect = lower value",0.695 (active)
same,normalized growth,"S. cerevisiae deletion strains, locus YOR106W, strain vam3, stronger effect = lower value",0.27 (active)
same,normalized growth,"S. cerevisiae deletion strains, locus YOR136W, strain idh2, stronger effect = lower value",0.909 (active)
same,normalized growth,"S. cerevisiae deletion strains, locus YOR144C, strain elg1, stronger effect = lower value",0.94
same,normalized growth,"S. cerevisiae deletion strains, locus YOR184W, strain ser1, stronger effect = lower value",0.5 (active)
same,normalized growth,"S. cerevisiae deletion strains, locus YOR231W, strain MKK1, stronger effect = lower value",1.03
same,normalized growth,"S. cerevisiae deletion strains, locus YOR265W, strain rbl2, stronger effect = lower value",0.71 (active)
same,normalized growth,"S. cerevisiae deletion strains, locus YOR270C, strain vph1, stronger effect = lower value",0.306 (active)
same,normalized growth,"S. cerevisiae deletion strains, locus YOR290C, strain snf2, stronger effect = lower value",0.754 (active)
same,normalized growth,"S. cerevisiae deletion strains, locus YOR316C, strain cot1, stronger effect = lower value",0.903 (active)
same,normalized growth,"S. cerevisiae deletion strains, locus YPL051W, strain arl3, stronger effect = lower value",0.439 (active)
same,normalized growth,"S. cerevisiae deletion strains, locus YPL055C, strain LGE1, stronger effect = lower value",0.363 (active)
same,normalized growth,"S. cerevisiae deletion strains, locus YPL078C, strain atp4, stronger effect = lower value",0.845 (active)
same,normalized growth,"S. cerevisiae deletion strains, locus YPL106C, strain sse1, stronger effect = lower value",0.65 (active)
same,normalized growth,"S. cerevisiae deletion strains, locus YPL240C, strain hsp82, stronger effect = lower value",0.81 (active)
same,normalized growth,"S. cerevisiae deletion strains, locus YPL241C, strain CIN2, stronger effect = lower value",0.719 (active)
same,normalized growth,"S. cerevisiae deletion strains, locus YPL256C, strain CLN2, stronger effect = lower value",1.06
same,normalized growth,"S. cerevisiae deletion strains, locus YPR119W, strain clb2, stronger effect = lower value",0.931 (active)
same,normalized growth,"S. cerevisiae deletion strains, locus YPR141C, strain kar3, stronger effect = lower value",0.942
same,normalized growth,"S. cerevisiae deletion strains, locus YPR163C, strain tif3, stronger effect = lower value",0.844 (active)
same,normalized growth,"S. cerevisiae deletion strains, locus YPR167C, strain met16, stronger effect = lower value",0.734 (active)
same,normalized growth,"S. cerevisiae deletion strains, strain wtn01, stronger effect = lower value",0.751 (active)
same,normalized growth,"S. cerevisiae strains, strain wild type, stronger effect = lower value",0.246 (active)
